Assay outcomes (PubChem)
In the library only some 12% were active in any assay of this set; here they are far more common.
JMJD2A Tudor: inhibitors of human JMJD2A Tudor domain; AlphaScreen JMJD2A-Tudor / H3K4me3 peptide binding; Potency, µM (titrated, usually from 114 µM), without a hit: at the top dose activity change, negative = inhibition, usual class: inhibitors; actives 4.4% (n = 390,000); AID 504339; further: potency means the concentration at half of the fitted maximal effect; on the % scale 0 is the no-effect control and ±100 the full control effect; nearly all actives have a fitted effect of over 50% in size
G9a inh: inhibitors of human histone lysine methyltransferase G9a. G9a H3K9 monomethylation, AlphaScreen, 2 h. Potency, µM (titrated, usually from 102 µM), for the others: at the top dose activity, negative = inhibition, actives largely listed as inhibitors. actives 8.8% (n = 350,000); further: potency means the concentration at half of the fitted maximal effect; on the % scale 0 is the no-effect control and ±100 the full control effect; nearly all actives have a fitted effect of over 75% in size
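Step 1: enzyme (final 20 nM) with compound, 15 min RT. Step 2: substrate peptide 500 nM and SAM 20 uM, 2 h RT. Step 3: anti-H3K9me1 antibody and AlphaScreen beads, 10 min, then plate read.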
PI5P4Ka inh: inhibitors of human PI5P4K alpha; PI5P4Kalpha enzyme, ADP-Glo luminescence, 60 min; hits give low values; max response, %; actives 1.2% (n = 330,000); AID 652105; active means max response of -50% or lower; inconclusive means between -30% and -50%; inactive means -30% or higher; further: value at the top dose of about 77 µM; on the % scale 0 is the no-effect control and ±100 the full control effect
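ADP-Glo luminescence end-point read after a 60 min room-temperature kinase reaction of PI5P4Kalpha plus substrate, initiated with ATP at 5 microM final. Buffer: 0.038 M HEPES pH 7.4, EGTA, 0.1% CHAPS, 5% DMSO.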
PLK1 PBD inh: blocks phosphopeptide binding to human PLK1 polo-box domain | Potency, µM, without a hit: max response, negative = inhibition, hits mostly inhibitors | AID 720504 | Plk1 PBD binding of FITC phosphopeptide, fluorescence polarization | actives 2.8% (n = 360,000); further: potency means the concentration at half of the fitted maximal effect; series mostly up to about 57 µM; on the % scale 0 is the no-effect control and ±100 the full control effect; nearly all actives have a fitted effect of over 65% in size
Target sequence (P53350 whole entry, looked up, the tested form may be a part): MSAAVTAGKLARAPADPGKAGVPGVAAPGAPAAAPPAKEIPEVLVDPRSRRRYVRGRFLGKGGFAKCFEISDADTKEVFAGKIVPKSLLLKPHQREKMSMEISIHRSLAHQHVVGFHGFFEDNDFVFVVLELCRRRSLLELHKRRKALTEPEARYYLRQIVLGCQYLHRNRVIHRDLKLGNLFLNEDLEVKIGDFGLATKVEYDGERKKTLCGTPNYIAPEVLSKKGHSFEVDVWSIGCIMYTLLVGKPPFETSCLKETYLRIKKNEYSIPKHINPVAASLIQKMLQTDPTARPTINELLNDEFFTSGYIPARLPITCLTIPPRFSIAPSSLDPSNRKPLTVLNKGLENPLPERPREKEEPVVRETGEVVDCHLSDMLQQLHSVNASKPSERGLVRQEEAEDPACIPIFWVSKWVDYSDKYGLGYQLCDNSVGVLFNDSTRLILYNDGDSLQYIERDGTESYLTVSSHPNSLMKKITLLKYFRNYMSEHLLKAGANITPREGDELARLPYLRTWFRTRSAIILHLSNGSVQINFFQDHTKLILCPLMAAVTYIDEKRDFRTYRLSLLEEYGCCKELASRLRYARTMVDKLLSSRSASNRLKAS
HP1b binding inh: inhibitors of HP1-beta chromodomain binding to methylated histone tails; actives 0.56% (n = 390,000); Potency, µM (doses to about 114 µM), for inactives: at the top dose activity change, negative = inhibition, hits mostly inhibitors; P83916; AlphaScreen HP1-beta / biotin-H3K9me3 peptide binding; further: potency means the concentration at half of the fitted maximal effect; nearly all actives have a fitted effect of over 70% in size
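AlphaScreen: HP1-beta (50 nM) preformed 30 min with biotin-H3(1-18)K9me3 peptide (50 nM) in PBS pH 7.4, 0.01% Tween-20. Compound added for 30 min at RT, then streptavidin donor/nickel chelate acceptor beads (10 ug/mL) for 30 min.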
BAZ2B block: BAZ2B (human) inhibition; AlphaScreen BAZ2B-H3K14Ac peptide displacement; Potency, µM (titrated, usually from 114 µM), for inactives: top-dose activity change, negative = inhibition, usual class: inhibitors; actives 4.4% (n = 360,000); Q9UIF8; further: potency means the concentration at half of the fitted maximal effect; on the % scale 0 is the no-effect control and ±100 the full control effect; nearly all actives have a fitted effect of over 60% in size
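Multi-concentration screen (max 110 uM) measuring displacement of acetylated histone H3 peptide from BAZ2B by AlphaScreen, using 50 nM protein, 50 nM peptide and 10 ug/mL streptavidin donor plus Ni-chelate acceptor beads.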
* hit, by the source's call; [ ] = dose if it differs, or a comment. Unless noted, the call rests on the fitted dose curve; in most records, active means well fitted curve in the direction sought with a large enough effect; inconclusive means small, poorly fitted or top-dose-only effect, or another doubt; inactive means no such curve, though single readings can be large; an effect the other way counts as inactive or inconclusive.

COc1cc(CC(=O)N2CCN(S(=O)(=O)c3ccc(C(C)C)cc3)CC2)cc(OC)c1OC was read as PI5P4Ka inh 2.7 and PLK1 PBD inh -14.2%.
For Cn1cc([N+](=O)[O-])c(C(=O)N/N=C/c2ccc([N+](=O)[O-])cc2)n1 the results were JMJD2A Tudor -18.2%, G9a inh 21.4%, PI5P4Ka inh -0.6, PLK1 PBD inh -0.2%, HP1b binding inh 34.9% and BAZ2B block -2.7%.
CCc1ccccc1-n1c(SCC(=O)N2CCCC2)nnc1-c1ccccn1 was read as JMJD2A Tudor inconclusive, G9a inh -8.9%[59 µM], PI5P4Ka inh 0.2, PLK1 PBD inh -3.1%, HP1b binding inh 19.2% and BAZ2B block 56.2µM*.
`Cc1nnc2c(N3CCN(c4ccc(F)cc4)CC3)nc3ccc(C(=O)c4ccccc4)cc3n12` gave JMJD2A Tudor -5.5%, G9a inh 18.9%[59 µM], HP1b binding inh 58.6% and BAZ2B block -8.4%.
For O=C(NC1CCCCC1)N(c1ccccc1)c1nnc(-c2cccc([N+](=O)[O-])c2)s1 the results were PI5P4Ka inh 2.7 and PLK1 PBD inh inconclusive.
`CC(C)(C)Cc1c(-c2ccc(F)cc2)nc2ccc(Cl)cn12` gave PI5P4Ka inh 8.7 and PLK1 PBD inh -12.6%.
CCCCc1nnc(SCc2cc(=O)c3cc(C(=O)OCC)ccc3[nH]2)n1C was read as JMJD2A Tudor -8.8%, G9a inh 10.0%[59 µM], HP1b binding inh 19.7%[57 µM] and BAZ2B block 4.0%.
For COc1ccc(-c2nc3ccccc3c(=O)n2Cc2ccccc2)cc1CNc1ccc(NC(C)=O)cc1 the results were JMJD2A Tudor 50.1µM*.
`COc1ccc(CCNC(=O)CCS(=O)(=O)c2cc(Br)cc3c2N(C(C)=O)CC3)cc1OC` gave JMJD2A Tudor -12.3%, G9a inh 13.0%[59 µM], HP1b binding inh 8.1% and BAZ2B block 1.0%.
Screening CC(C)Sc1nnc(Nc2ccccc2)s1 returned JMJD2A Tudor -0.4%, G9a inh 50.1µM*, PI5P4Ka inh 3.7, PLK1 PBD inh -7.0%, HP1b binding inh 34.8% and BAZ2B block 5.4%.
Screening Cc1ccc(NC(=O)CSc2n[nH]c(-c3ccncc3)n2)c(C)c1 returned JMJD2A Tudor -4.3%, G9a inh 6.8%[59 µM], PI5P4Ka inh -1.6, PLK1 PBD inh -7.6%, HP1b binding inh 23.8% and BAZ2B block 5.9%.
`Cc1cc(-n2c(C)cc(C(=S)N3CCOCC3)c2C)ccc1Br` gave JMJD2A Tudor inconclusive, G9a inh 12.6µM*, PI5P4Ka inh -10.1, PLK1 PBD inh inconclusive, HP1b binding inh inconclusive and BAZ2B block 44.7µM*.
For COc1ccccc1CN1CCC2(CC1)CCN(C(C)=O)CC2 the results were G9a inh 9.9%[12.7 µM].
Screening O=[N+]([O-])c1cccnc1Oc1ccc(F)cc1 returned JMJD2A Tudor -14.2%, G9a inh -26.5%, PI5P4Ka inh -0.7, PLK1 PBD inh -11.7%, HP1b binding inh -25.9% and BAZ2B block -24.8%.
`NS(=O)(=O)c1ccc(NC(=O)N2c3ccccc3Sc3ccccc32)cc1` gave JMJD2A Tudor -24.6%, PLK1 PBD inh 2.5%, HP1b binding inh 13.4% and BAZ2B block 50.1µM*.
O=C(CSc1nc2ccccc2o1)NC1CCCC1 was read as JMJD2A Tudor -9.1%, G9a inh 7.6%[59 µM], PI5P4Ka inh 0.7, PLK1 PBD inh -8.4%, HP1b binding inh 10.5% and BAZ2B block -1.3%.
Screening Cc1cc(=O)oc(C)c1C(=O)N1CCN(C(c2ccccc2)c2ccccc2)CC1 returned JMJD2A Tudor -13.2%, G9a inh 50.1µM*, PI5P4Ka inh 10.2, PLK1 PBD inh -11.4%, HP1b binding inh 48.0% and BAZ2B block -32.9%.
Screening COc1ccc(CN2CCCN(C)CC2)c(OC)c1C returned JMJD2A Tudor 8.91µM*, PI5P4Ka inh -0.1, PLK1 PBD inh -13.6%, HP1b binding inh inconclusive and BAZ2B block inconclusive.
`CCSC(=Nc1ccccc1)C1=C(O)COC1=O` gave JMJD2A Tudor -34.1%, G9a inh 35.5µM*, PI5P4Ka inh -13.2, PLK1 PBD inh -0.6%, HP1b binding inh 37.9% and BAZ2B block inconclusive.
Screening COC(=O)c1cc2oc3ccccc3c2n1Cc1cccc(C)c1 returned JMJD2A Tudor 32.4%, G9a inh 66.5%[59 µM], HP1b binding inh 99.0% and BAZ2B block 58.6%.
Nc1nnc(-c2ccccc2Cl)s1 was read as JMJD2A Tudor 7.5%, G9a inh 22.4µM*, PI5P4Ka inh -17.3, PLK1 PBD inh inconclusive, HP1b binding inh -18.6% and BAZ2B block 2.3%.
COC(=O)c1ccccc1NC(=O)c1cc(=O)c2ccc(C)c(C)c2o1 was read as JMJD2A Tudor -4.9%, G9a inh -5.0%[59 µM], HP1b binding inh 50.1% and BAZ2B block -0.3%.
`CCN1C(=O)/C(=C/c2c(C)nn(C)c2C)SC1=S` gave JMJD2A Tudor inconclusive, G9a inh inconclusive, PLK1 PBD inh -15.9%, HP1b binding inh 6.9% and BAZ2B block -16.5%.
For CCC(C)(C)n1nnnc1C(c1ccc(OC)c(OC)c1)N1CCN(c2ccc(F)cc2)CC1 (stereo not drawn) the results were JMJD2A Tudor inconclusive, G9a inh 22.4µM*, PI5P4Ka inh -5.9, PLK1 PBD inh -0.1%, HP1b binding inh -3.4% and BAZ2B block 5.6%.
`O=C(Oc1ccc(-c2nnco2)cc1)c1ccco1` gave JMJD2A Tudor -12.8%, G9a inh 12.0%[0.501 µM], PI5P4Ka inh 2.4, PLK1 PBD inh 6.0%, HP1b binding inh 26.9% and BAZ2B block -18.8%.
`CCOC(=O)c1ccc(-c2ccc(/C=N/NC(=O)CN(c3ccccc3Cl)S(C)(=O)=O)o2)cc1` gave JMJD2A Tudor -13.7%, G9a inh 12.0%[59 µM], PI5P4Ka inh 2.4, PLK1 PBD inh -7.6%, HP1b binding inh 6.2%[57 µM] and BAZ2B block inconclusive.
For CCOC(=O)c1ccc(N=Nc2c(C)[nH]n(-c3ccccc3)c2=O)cc1 the results were JMJD2A Tudor inconclusive, G9a inh 3.98µM*, PI5P4Ka inh 8.5, PLK1 PBD inh -7.3%, HP1b binding inh -27.0% and BAZ2B block inconclusive.
`C#CC[N+](C)(C)CCCCCCCCC` gave JMJD2A Tudor 4.3%[57.1 µM], G9a inh -25.7%[59 µM], PI5P4Ka inh -5.9, PLK1 PBD inh 37.7µM*, HP1b binding inh 29.7% and BAZ2B block 31.9%.
